In PubChem BioAssay (NCI) one finds growth inhibition data, which are given here for eleven compounds.

About 79,000 compounds went through this panel and 15% of them were active in at least one assay; those are over-represented in the sample as a whole. Values without a mark were called inactive. Calls of active or inactive are those of the source. No stated cut-off is given here; in the data, active means growth inhibition above about 70%; inactive means the rest.

Experiment [1] in a line: NCI Yeast Anticancer Drug Screen. Data for the rad50 strain (AID 155).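 Further: 0% = growth of vehicle-only cultures of the same strain.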 The conditions noted are these: S. cerevisiae rad50 strain growth inhibition, hits give high values. In short, it runs like this:
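Compounds were tested on a yeast strain with an engineered DNA damage repair alteration; the reported value is growth inhibition normalised to vehicle treatment.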

Experiment [2] can be described thus: NCI Yeast Anticancer Drug Screen. Data for the mec2-1 strain (AID 157). The note with it: S. cerevisiae mec2-1 strain, hits give high values. An outline of the steps: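 Yeast mec2-1 mutant treated with compound. Readout: growth inhibition vs vehicle controls.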
Experiment [3] can be described thus: NCI Yeast Anticancer Drug Screen. Data for the sgs1 mgt1 strain (AID 161).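 Further: 0% = growth of cultures given vehicle only.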 The note with it: S. cerevisiae sgs1 mgt1 strain, hits give high values. In short, it runs like this: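 Read-out: growth inhibition vs vehicle controls. Cells: mutant yeast strain deficient in DNA damage repair.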
Experiment [4] is described as follows: NCI Yeast Anticancer Drug Screen. Data for the cln2 rad14 strain (AID 165).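 Further: 0% = growth equal to vehicle treated cultures.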 The conditions noted are these: S. cerevisiae cln2 rad14 strain, hits give high values. In short, it runs like this:
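cln2 rad14 yeast strain; compound exposure; growth inhibition read vs vehicle controls.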

Experiment [5] is described as follows: NCI Yeast Anticancer Drug Screen. Data for the mlh1 rad18 strain (AID 175). The note with it: S. cerevisiae mlh1 rad18 strain growth inhibition, hits give high values. In short, it runs like this:
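Yeast w/ defined DNA-repair lesions; compound exposure; growth vs vehicle controls → % inhibition.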

Experiment [6] is described as follows: NCI Yeast Anticancer Drug Screen. Data for the bub3 strain (AID 167). The conditions noted are these: S. cerevisiae bub3 mutant strain, hits give high values. In short, it runs like this: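 Growth of a checkpoint-deficient yeast mutant is measured after compound exposure. Values represent inhibition relative to vehicle.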
Where [7] appears, read: at 5.0 µM (retest, dose inferred, filed as 0.5).
Setting [8] is: at 50.0 µM (retest, dose inferred, filed as 5.0).

With `CCCOCCC#N`, the growth inhibition in experiment [1] (setting [7]) was 8%; in experiment [1] (setting [8]), -2%; in experiment [1] (at 50.0 µM), -11.6%; in experiment [2] (setting [7]), 5%; in experiment [2] (setting [8]), 0%; in experiment [2] (at 50.0 µM) it was 7.45%. In addition, the growth inhibition in experiment [3] (setting [7]) is -6%; in experiment [3] (setting [8]) it was 1%; in experiment [3] (at 50.0 µM), -8.1%; in experiment [4] (setting [7]) it was 5%; in experiment [4] (setting [8]) it was -2%; in experiment [4] (at 50.0 µM), 40.9%. The growth inhibition in experiment [5] (setting [7]) was 7%; in experiment [5] (setting [8]), -1%; in experiment [5] (at 50.0 µM) it was -17.9%.
Turning to `CCCC(=O)Oc1c(Br)cc(Br)cc1Br`, the growth inhibition is -1% in experiment [1] (setting [7]); 17% in experiment [1] (setting [8]); 21.6% in experiment [1] (at 50.0 µM); -4% in experiment [2] (setting [7]); 7% in experiment [2] (setting [8]); 21.3% in experiment [2] (at 50.0 µM). The growth inhibition in experiment [3] (setting [7]) was -4%; in experiment [3] (setting [8]) it was 7%; in experiment [3] (at 50.0 µM) it was 19.1%; in experiment [4] (setting [7]), -6%; in experiment [4] (setting [8]) it was -19%; in experiment [4] (at 50.0 µM) it was 44.9%. Besides, the growth inhibition in experiment [6] (setting [7]) is 1%; in experiment [6] (setting [8]) it was 19%; in experiment [6] (at 50.0 µM) it was 45.5%; in experiment [5] (setting [7]) it was -1%; in experiment [5] (setting [8]) it was 12%; in experiment [5] (at 50.0 µM), 20.6%.
For the compound `CCN(CC)CCOc1cccc2c1C(=O)c1c(O)cccc1C2=O`, the growth inhibition in experiment [1] (setting [7]) is 12%; in experiment [1] (setting [8]) it was 72% (active); in experiment [1] (at 50.0 µM), 59.4%; in experiment [2] (setting [7]) it was -21%; in experiment [2] (setting [8]) it was 70% (active); in experiment [2] (at 50.0 µM), 39.3%. Also, the growth inhibition in experiment [3] (setting [7]) is 4%; in experiment [3] (setting [8]) it was 54%; in experiment [3] (at 50.0 µM), 71.2% (active); in experiment [6] (setting [7]) it was 8%; in experiment [6] (setting [8]) it was 47%; in experiment [6] (at 50.0 µM) it was 35.9%. In addition, the growth inhibition in experiment [5] (setting [7]) was -1%; in experiment [5] (setting [8]) it was 79% (active); in experiment [5] (at 50.0 µM) it was 62.4%.
As to `C=CCOC(=O)SC(=S)OCN(C)C`, the growth inhibition in experiment [1] (setting [7]) is 3%; in experiment [1] (setting [8]), 98% (active); in experiment [1] (at 50.0 µM), 99.2% (active); in experiment [2] (setting [7]), -3%; in experiment [2] (setting [8]), 99% (active); in experiment [2] (at 50.0 µM), 99.4% (active). In addition, the growth inhibition in experiment [3] (setting [7]) was 1%; in experiment [3] (setting [8]), 99% (active); in experiment [3] (at 50.0 µM) it was 99.4% (active); in experiment [4] (setting [7]) it was 4%; in experiment [4] (setting [8]), 99% (active); in experiment [4] (at 50.0 µM), 98.6% (active). In addition, the figures for the growth inhibition in experiment [5] (setting [7]), in experiment [5] (setting [8]) and in experiment [5] (at 50.0 µM) were 1%, 99% (active) and 99.1% (active), respectively.
`C=C1CC(O)C2C(C[Se]c3ccccc3)C(=O)O[C@@H]2C2C(=C)[C@@H](O)CC12` (some centres undefined): the growth inhibition in experiment [1] (setting [7]) is -3%; in experiment [1] (setting [8]) it was 27%; in experiment [1] (at 50.0 µM), 46.4%; in experiment [2] (setting [7]) it was 1%; in experiment [2] (setting [8]), 36%; in experiment [2] (at 50.0 µM), 52.1%. Also, the growth inhibition in experiment [3] (setting [7]) is 0%; in experiment [3] (setting [8]), 43%; in experiment [3] (at 50.0 µM), 29.6%; in experiment [4] (setting [7]), -5%; in experiment [4] (setting [8]) it was 5%; in experiment [4] (at 50.0 µM), -13.3%. In addition, the growth inhibition in experiment [5] (setting [7]) is -2%; in experiment [5] (setting [8]) it was 30%; in experiment [5] (at 50.0 µM) it was 70.7% (active).
On to `COC(=O)NNc1c([N+](=O)[O-])cnn(-c2ccccc2)c1=O`, for which the growth inhibition in experiment [1] (setting [7]) is 18%; in experiment [1] (setting [8]), 56%; in experiment [1] (at 50.0 µM), 14.9%; in experiment [2] (setting [7]) it was -5%; in experiment [2] (setting [8]) it was 10%; in experiment [2] (at 50.0 µM) it was 0.55%. For the same compound, the growth inhibition in experiment [3] (setting [7]) is -1%; in experiment [3] (setting [8]) it was -14%; in experiment [3] (at 50.0 µM) it was 14%; in experiment [4] (setting [7]), 9%; in experiment [4] (setting [8]), 32%; in experiment [4] (at 50.0 µM), 30%. Besides, the growth inhibition was 11% in experiment [6] (setting [7]); 26% in experiment [6] (setting [8]); 0.9% in experiment [6] (at 50.0 µM); -11% in experiment [5] (setting [7]); -12% in experiment [5] (setting [8]); -8.15% in experiment [5] (at 50.0 µM).
Consider `Clc1ccc(C(CCc2ccc(Br)cc2)Cn2ccnc2)c(Cl)c1` (centres undefined), for which the growth inhibition in experiment [1] (setting [7]) is 94% (active); in experiment [1] (setting [8]), 99% (active); in experiment [1] (at 50.0 µM), 99.4% (active); in experiment [2] (setting [7]) it was 82% (active); in experiment [2] (setting [8]) it was 99% (active); in experiment [2] (at 50.0 µM), 99.5% (active). Further, the growth inhibition was 87% (active) in experiment [3] (setting [7]); 99% (active) in experiment [3] (setting [8]); 59.7% in experiment [3] (at 50.0 µM); 72% (active) in experiment [4] (setting [7]); 99% (active) in experiment [4] (setting [8]); 99.5% (active) in experiment [4] (at 50.0 µM). The growth inhibition in experiment [5] (setting [7]) was 71% (active); in experiment [5] (setting [8]), 98% (active); in experiment [5] (at 50.0 µM) it was 99.5% (active).
Consider `CCOC(=O)Cc1csc2[n+]1C(=O)/C(=C/c1ccc(OC)c(OC)c1)S2`, for which the growth inhibition in experiment [1] (setting [7]) was -11%; in experiment [1] (setting [8]), 11%; in experiment [1] (at 50.0 µM) it was 95.2% (active); in experiment [2] (setting [7]) it was -14%; in experiment [2] (setting [8]), 10%; in experiment [2] (at 50.0 µM), 94.2% (active). The growth inhibition in experiment [3] (setting [7]) was -11%; in experiment [3] (setting [8]), 14%; in experiment [3] (at 50.0 µM) it was 94.2% (active); in experiment [4] (setting [7]) it was -1%; in experiment [4] (setting [8]), 8%; in experiment [4] (at 50.0 µM), 93% (active). Moreover, the growth inhibition in experiment [6] (setting [7]) is -22%; in experiment [6] (setting [8]) it was -2%; in experiment [6] (at 50.0 µM), 95.7% (active); in experiment [5] (setting [7]) it was -17%; in experiment [5] (setting [8]), 17%; in experiment [5] (at 50.0 µM), 93% (active).
Turning to `Cc1ccc(S(=O)(=O)N/N=c2\c(C)c(C3=NS(=O)(=O)c4cc(S(N)(=O)=O)c(Cl)cc4N3)oc3c(Cl)cc(Cl)cc23)cc1`, the growth inhibition in experiment [1] (setting [7]) is 40%; in experiment [1] (setting [8]), 63%; in experiment [1] (at 50.0 µM), 77.9% (active); in experiment [2] (setting [7]), 32%; in experiment [2] (setting [8]), 55%; in experiment [2] (at 50.0 µM), 47%. For the same compound, the growth inhibition in experiment [3] (setting [7]) is 28%; in experiment [3] (setting [8]) it was 59%; in experiment [3] (at 50.0 µM), 56.5%; in experiment [4] (setting [7]), 33%; in experiment [4] (setting [8]), 60%; in experiment [4] (at 50.0 µM), 65.9%. In addition, the values for the growth inhibition in experiment [5] (setting [7]), in experiment [5] (setting [8]) and in experiment [5] (at 50.0 µM) were 44%, 69% and 59.2%, respectively.
As for `O=S(=O)(OI(OI(OS(=O)(=O)C(F)(F)F)c1ccccc1)c1ccccc1)C(F)(F)F`, the growth inhibition was 58% in experiment [1] (setting [7]); 97% (active) in experiment [1] (setting [8]); 89.2% (active) in experiment [1] (at 50.0 µM); 48% in experiment [2] (setting [7]); 98% (active) in experiment [2] (setting [8]); 91.5% (active) in experiment [2] (at 50.0 µM). For the same compound, the growth inhibition is 44% in experiment [3] (setting [7]); 98% (active) in experiment [3] (setting [8]); 91.7% (active) in experiment [3] (at 50.0 µM); 27% in experiment [4] (setting [7]); 92% (active) in experiment [4] (setting [8]); 91.1% (active) in experiment [4] (at 50.0 µM). For the same compound, the growth inhibition in experiment [5] (setting [7]) is 75% (active); in experiment [5] (setting [8]), 97% (active); in experiment [5] (at 50.0 µM), 89.2% (active).
On to `[N-]=[N+]=Nc1ccnc2ccc(C3CCCCC3)cc12`, for which the growth inhibition in experiment [1] (setting [7]) was -8%; in experiment [1] (setting [8]) it was 99% (active); in experiment [1] (at 50.0 µM), 56.5%; in experiment [2] (setting [7]), -8%; in experiment [2] (setting [8]), 100% (active); in experiment [2] (at 50.0 µM) it was 30.9%. Moreover, the growth inhibition in experiment [3] (setting [7]) is -8%; in experiment [3] (setting [8]), 99% (active); in experiment [3] (at 50.0 µM) it was 94.8% (active); in experiment [4] (setting [7]), 6%; in experiment [4] (setting [8]) it was 99% (active); in experiment [4] (at 50.0 µM), 51.1%. The growth inhibition was -2% in experiment [5] (setting [7]), 99% (active) in experiment [5] (setting [8]) and 91.7% (active) in experiment [5] (at 50.0 µM).
